# Screening data as filed in PubChem.
# Compounds with a hit are over-represented: about 19% of the library has one in this group of screens.
# IL-1B inflam inh – blocks inflammasome-driven IL-1 beta release | THP-1 LPS/ATP IL-1B secretion, AlphaLISA, 16 h; stronger effect = lower value | activity change, % at 57.5 µM | 360,000 tested, 4.7% active; in the data active = activity change below about -50%; inconclusive = mostly about -30% to -49%
#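 THP-1 cells pretreated 1 hr with compounds (up to 57.5 uM final), then stimulated with LPS (250 ng/mL final) plus ATP (1.25 mM final); secreted IL-1B measured by AlphaLISA after 16 hr, decreased signal indicating inhibition.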
# TDP1 cell CPT – growth inhibition of DT40 Tdp1-/-;hTDP1 cells with camptothecin (screen for TDP1 inhibitors); Potency, µM (top dose mostly 46.2 µM), hits mostly inhibitors; 420,000 tested, 12% active; chicken DT40 Tdp1-/-;hTDP1 cells + 20 nM CPT, ATP luminescence, 48 h; note: nearly all actives have a fitted effect of over 55% in size
#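 Chicken DT40 Tdp1-/- cells complemented with human TDP1, 400 cells/well, exposed to compounds plus 20 nM camptothecin for at least 48 h at 37 C; viability read as ATP content by CellTiter-Glo luminescence.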
# HT1080-NT tox – kills 2HG-producing HT-1080-NT fibrosarcoma cells; HT-1080-NT fibrosarcoma viability, CellTiter-Glo ATP luminescence, 48 h; 360,000 tested, 1.6% active; Potency, µM (titrated, usually from 46.1 µM), usual class: cytotoxic; AID 686970;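 note: NT is the 2HG producing partner of a matched IDH1 knockdown line; nearly all actives have a fitted effect of over 55% in size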
#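 Toxicity toward the 2HG-producing NT line was scored as %Activity, normalised to DMSO and no-cell wells, from CellTiter-Glo luminescence after 48 hours' treatment.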
# HT1080 IDH1KD tx – HT-1080 IDH1 knockdown cell toxicity (counter line); Potency, µM (series often up to 46.1 µM), usual class: cytotoxic; AID 686971; 360,000 tested, 2% active; HT-1080 IDH1 knockdown viability, ATP luminescence, 48 h
#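 Viability of IDH1-knockdown HT-1080 fibrosarcoma cells was assessed by CellTiter-Glo after 48 h at 37 °C with titrated compound; concentration-effect curves were classified by fit quality and response size.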
# DT40 TDP1 no CPT – qHTS for Inhibitors of human tyrosyl-DNA phosphodiesterase 1 (TDP1): qHTS in cells in absence of CPT | 420,000 tested, 15% active | Potency, µM (doses to about 46.2 µM), actives largely listed as inhibitors | DT40 Tdp1-/- hTDP1 cells, no CPT, ATP luminescence, 48 h; note: nearly all actives have a fitted effect of over 55% in size
#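 Cells were dispensed at 400 per well, compounds added by pin tool, plates incubated ≥48 hr at 37 °C, then CellTiter-Glo added for 30 min at room temperature before luminescence reading. Line: DT40 Tdp1-/- complemented with hTDP1; camptothecin omitted.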
# Numbers stand for hits; – = inactive; ? = inconclusive; · = no result shown; ! = repeats disagree; [ ] = another dose, or the depositor's remark. Unless noted, calls come from the whole dose curve; as a rule, active = well fitted curve in the direction sought with a large enough effect; inconclusive = small, poorly fitted or top-dose-only effect, or another doubt; inactive = no such curve, though single readings can be large; an effect the other way counts as inactive or inconclusive.
SMILES,IL-1B inflam inh,TDP1 cell CPT,HT1080-NT tox,HT1080 IDH1KD tx,DT40 TDP1 no CPT
CC(=O)Nc1ccc(CN2CCC(N3CCC(C(=O)NC4CC4)CC3)CC2)cc1,–,–,–,–,–
Cc1cc(C)c2sc(N(CCCN(C)C)C(=O)c3ccc(S(=O)(=O)N(C)Cc4ccccc4)cc3)nc2c1,-110,?,–,–,?
COc1ccc(NC(=O)NC2(C(=O)N3CCCC(C)C3)CCCCC2)cc1 (configuration not stated),–,?,–,–,?
CSc1ccccc1NC(=O)CN(C)Cc1c(O)ccc2ccccc12,–,?,–,–,23µM
COc1cccc(NC(=O)CCC2CCN(C(=O)C(OC)c3ccccc3)CC2)c1 (configuration not stated),–,16µM,–,–,21µM
CC(O)CC(C(=O)NNc1ccccc1)C(=O)NNc1ccccc1 (configuration not stated),–,–,1.3µM,2.3µM,–
CCOC(=O)Nc1ccc2c(c1)N(C(=O)CCN(CC)CC)c1ccccc1S2=O (configuration not stated),-100.1,2.59µM,16.4µM,25.9µM,3.66µM
CCCC(=O)n1nc(-c2ccco2)nc1SCc1ccccc1,–,3.7µM,–,?,?
O=C(NCC1CCCO1)C1c2ccccc2C(=O)N1Cc1ccc2c(c1)OCO2 (configuration not stated),–,–,–,–,–
O=C(c1ccc2c(c1)N(Cc1ccccc1F)C(=O)c1ccccc1S2=O)N1CCN(c2ccccc2)CC1 (configuration not stated),·,23µM,·,·,16µM
CC(C)(C)c1ccc(C(=O)N/C(=C/c2cccs2)C(=O)NCc2ccco2)cc1,-68.3,?,–,–,?
Cc1cccc2c(C(O)c3cn(C)c4ccccc34)c[nH]c12 (configuration not stated),·,11µM,·,·,16µM
C=C1C(=O)OC2C=C(CO)C3OC3C3OC3(C)CC(OC(=O)/C(=C/C)COC(C)=O)C12 (configuration not stated),-101.3,1.3µM,–,5.17µM,1.84µM
CC(C)CCNC(=O)c1ccc2c(c1)N(Cc1ccccc1)C(=O)CS2=O (configuration not stated),–,21µM,–,–,?
CCOC(=O)NC(=O)/C(C#N)=N\Nc1ccc(Cl)cc1,–,–,–,–,–
O=C(NCCOc1ccc(Cl)cc1)c1cccc(S(=O)(=O)N2CCCC2)c1,–,?,–,–,?
COc1ccc(C)cc1NC(=O)CCC(=O)Nc1ccc2nc(N3CCN(C)CC3)cc(C)c2c1,–,?,?,?,?
CC1CCN(CCCCOc2cccc(C(C)C)c2)CC1,–,16µM,–,–,?
Cc1cc(N2CCN(c3ccccc3Cl)CC2)n2cc(-c3ccccc3)nc2n1,-59.6,?,–,?,?
COc1ccc(CCn2cc3c(c2-c2ccccc2Br)c(=O)n(C)c(=O)n3C)cc1OC,·,21µM,·,·,16µM
O=C(COc1ccc(F)cc1)NCC1(N2CCCCC2)CCCCC1,–,–,–,–,–
CC1=C(C)CC(C(=O)NCc2ccc3c(c2)OCO3)C(C(=O)O)C1 (configuration not stated),–,–,–[9.24 µM],–,?
O=C(O)CS(=O)(=O)CC(=O)NCc1cccc(C(F)(F)F)c1,–,–,–,–,–
CCOc1ccccc1-c1noc(CSc2nnc(-c3ccccc3)n2-c2cccc(C)c2)n1,·,?,·,·,21µM
COc1ccc(NC(=S)NCc2cccn2C)cc1,–,–,–,–,–
SMILES,IL-1B inflam inh,TDP1 cell CPT,HT1080-NT tox,HT1080 IDH1KD tx,DT40 TDP1 no CPT
Cc1nc(N2CCN(S(=O)(=O)c3ccc(Br)cc3)CC2)c2c(C)c(C)sc2n1,–,21µM,–,–,?
Cc1cc(C)n(-c2cc(N3CCN(S(=O)(=O)c4ccc(Br)cc4)CC3)ccc2[N+](=O)[O-])n1,–,12µM,–,–,12µM
C(=N\Nc1nc2ccccc2[nH]1)/c1cccc2nccnc12,·,2.9µM,?,?,4.1µM
N#Cc1cccc(C(=O)C(=O)N2CCC(Cc3ccccc3)CC2)c1,–,?,–,–,?
CCN(CC)CCSc1nnc2c3cc(F)ccc3n(C)c2n1,·,–,·,·,?
Nc1nc(-c2cccc(NS(=O)(=O)c3ccccc3)c2)cs1,–,?,–,–,?
O=C(Oc1c(CN2CCOCC2)cc(Cl)c2cccnc12)c1ccccc1,?,?,?,10µM,?
Cc1cccc(C)c1OCc1cc(C(=O)N(Cc2c(C)nn(C)c2C)C2CC2)no1,?,13µM,–,?,8.2µM
O=S(=O)(c1cccc(Cl)c1Cl)N1CCN(C(=S)NCCCN2CCOCC2)CC1,-74,?,–,?,21µM
OC(CNCC(c1ccco1)N1CCCCC1)c1ccccc1 (configuration not stated),–,–,–,–,–
COc1cc(-c2nnc(CSc3nnc(Nc4ccc(C(C)C)cc4)s3)o2)cc(OC)c1OC,–,5.8µM,?,16µM,5.8µM
CCOC(=O)COc1cccc2c(=O)n(CC(=O)NCc3ccc(F)cc3)ccc12,–,0.58µM,1.2µM,1µM,0.52µM
CC(C)(C)C(=O)N1CCN(c2nc3ccccc3s2)CC1,–,–,?,–,?
CC(C)(C)CC(=O)Nc1ccc(-c2cn3cccnc3n2)cc1,–,?,–,–,–
CCOC(=O)CNC(=O)C1CCCCC1,·,–,·,·,–
Cc1ccc(CSCC(=O)Nc2cc(S(=O)(=O)N3CCOCC3)ccc2OC(C)C)cc1,–,?,–,–,23µM
O=C(Cn1cnc([N+](=O)[O-])n1)N/N=C/c1cccc(Cl)c1,–,–,–,–,–
COc1cc(OC)nc(Nc2nc(C(N)Cc3ccccc3)cs2)n1 (configuration not stated),–,?,?,?,18µM
COc1ccc(C2(O)CCN(CCCCOc3ccccc3)CC2)cc1,–,?,?,?,?
COc1ccc(CN(C(=O)c2cnccn2)C(C(=O)Nc2ccc(F)cc2)c2ccccc2)cc1 (configuration not stated),–,?,–,–,?
CCCOc1ccc(C(=O)Nc2ccc3oc(-c4ccc5ccccc5c4)nc3c2)cc1,·,–,·,·,–
COCCCn1c(=N)c(C(N)=S)cc2c(=O)n3cccc(C)c3nc21,-68.2,18.4µM,–,–,23.1µM
CCOc1ccccc1NC(=O)c1c(NCc2sccc2C)sc2c1CCCCC2,·,8.2µM,·,·,14.6µM
